Only some compounds are listed: those with a hit (about 19% of all), similar ones and a draw of the others.
TDP1 cell noCPT: qHTS for Inhibitors of human tyrosyl-DNA phosphodiesterase 1 (TDP1): qHTS in cells in absence of CPT | DT40 Tdp1-/- hTDP1 cells, no CPT, ATP luminescence, 48 h | Potency, µM (top dose mostly 46.2 µM), for inactives: top-dose activity change, negative = growth inhibition, actives largely listed as inhibitors | 15% of 420,000 active; further: potency means the concentration at half of the fitted maximal effect; on the % scale 0 is the no-effect control and ±100 the full control effect; nearly all actives have a fitted effect of over 55% in size
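Cells were dispensed at 400 per well, compounds added by pin tool, plates incubated ≥48 hr at 37 °C, then CellTiter-Glo added for 30 min at room temperature before luminescence reading. Line: DT40 Tdp1-/- complemented with hTDP1; camptothecin omitted.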
IL-1B inflam inh: inflammasome signaling inhibition, IL-1 beta readout | THP-1 LPS/ATP IL-1B secretion, AlphaLISA, 16 h; stronger effect = lower value | activity change, % at 57.5 µM | 4.7% of 360,000 active | AID 743279; in the data active means activity change below about -50%; inconclusive means mostly about -30% to -49%; further: on the % scale 0 is the no-effect control and ±100 the full control effect
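THP-1 cells pretreated 1 hr with compounds (up to 57.5 uM final), then stimulated with LPS (250 ng/mL final) plus ATP (1.25 mM final); secreted IL-1B measured by AlphaLISA after 16 hr, decreased signal indicating inhibition.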
BCR signal inh: blocks chronic active B-cell receptor signaling; ABC-DLBCL IkBa-CBG/CBR reporter, luminescence ratio, 4 h; AID 493014; Potency, µM (top dose mostly 46.1 µM), for inactives: at the top dose activity change, negative = inhibition, hits mostly inhibitors; 0.05% of 340,000 active; active means well fitted inhibition curve with a large enough effect in the signal ratio, with a control signal flat, not every such curve was filed as active; inconclusive means small, poorly fitted or top-dose-only effect, or effect the other way, or a change in a side signal; the % refers to the signal ratio;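 further: potency means the concentration at half of the fitted maximal effect; plate controls were basal doxycycline-induced cells for no effect and cells given 10 µM MG132 for full effect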
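TMD8 ABC-DLBCL cells carrying doxycycline-inducible green luciferase fused to IkappaBalpha plus unfused red luciferase were exposed to compounds (up to 46 uM) for 4 hrs at 37C. Activity came from the overlap-corrected green/red luminescence ratio.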
SW480 rereplic: inducers of DNA re-replication in SW480 colon cancer cells | SW480 DNA re-replication, Hoechst DNA content imaging, 48 h | 1.8% of 340,000 active | Potency, µM (titrated, usually from 46.1 µM), for the others: at the highest dose re-replication activation, usual class: activators; further: potency means the concentration at half of the fitted maximal effect; % of control where 0% means no effect; nearly all actives have a fitted effect of over 55% in size
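Treated cells incubate 48 hr (37 C, 5% CO2), are stained 40 min with Hoechst, and nuclear fluorescence is enumerated; a rise in nuclei with high DNA signal marks re-replication.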
MCF10A rereplic: DNA re-replication induction in MCF 10a cells; AID 624296; 2.9% of 350,000 active; Potency, µM (titrated, usually from 46.1 µM), for the others: top-dose activity, positive = re-replication, hits mostly activators; MCF 10A DNA re-replication, Hoechst nuclear intensity, 48 h; further: potency means the concentration at half of the fitted maximal effect; % of control where 0% means no effect; nearly all actives have a fitted effect of over 50% in size
DT40 TDP1 CPT: growth inhibition of DT40 Tdp1-/-;hTDP1 cells with camptothecin (screen for TDP1 inhibitors) | chicken DT40 Tdp1-/-;hTDP1 cells + 20 nM CPT, ATP luminescence, 48 h | Potency, µM (titrated, usually from 46.2 µM), inactives show at the highest dose activity change, negative = growth inhibition, most hits filed as inhibitors | 12% of 420,000 active; further: potency means the concentration at half of the fitted maximal effect; on the % scale 0 is the no-effect control and ±100 the full control effect; nearly all actives have a fitted effect of over 55% in size
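Chicken DT40 Tdp1-/- cells stably complemented with human TDP1 were seeded at 400 cells/well in medium containing 20 nM camptothecin, exposed to pin-transferred compounds, and grown at 37 °C for at least 48 hr. Viability was read as ATP luminescence.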
* marks the source's active call; other numbers are inactive results; i = inactive; ? = inconclusive; nt = not tested or not shown; [ ] = remark or other dose. Unless noted, the call rests on the fitted dose curve; in most records, active means well fitted curve in the direction sought with a large enough effect; inconclusive means small, poorly fitted or top-dose-only effect, or another doubt; inactive means no such curve, though single readings can be large; an effect the other way counts as inactive or inconclusive.

SMILES | TDP1 cell noCPT | IL-1B inflam inh | BCR signal inh | SW480 rereplic | MCF10A rereplic | DT40 TDP1 CPT
CCC1CN(C(=O)NCc2ccccc2)c2cc(C)ccc2O1 (configuration not stated) | ? | -10.1 | 0.4% | -1.7% | -0.6% | ?
Cn1nccc1C(=O)NCc1ccc2c(c1)CCN2C(=O)c1ccc(F)cc1 | ? | nt | -8.9% | nt | nt | ?
CN(C)c1ccc(C=c2c3cc(O)ccc3n3c2cc(-c2ccccc2)[n+]3C)cc1 | ? | -105.2* | nt | 14.5% | -0.5% | 7.31µM*
CCOC(=O)c1c(NC(=S)NC(=O)c2ccc(Cn3cc(Cl)cn3)o2)sc2c1CCC(C)C2 (configuration not stated) | 8.2µM* | 5.6 | 3.1% | -0.5% | 0.1% | 13µM*
CNC(=S)N/N=C/c1c(C)nn(-c2ccc(F)cc2)c1Cl | 14.6µM* | -1.1 | -3.7% | ? | 2.7% | ?
CC(C)c1ccc(NC(=O)COC(=O)c2nn(C)c(=O)c3ccccc23)cc1 | 0.4% | -5.9 | 2.1% | 0.3% | 6.4% | -14.8%
CC(C)C1C(=O)N(Cc2cn(CC3CCCCC3)nn2)CCS(=O)(=O)N1Cc1ccc(-c2ccc(F)nc2)cc1 (configuration not stated) | 13µM* | ? | nt | nt | nt | ?
CN(C(=O)CSc1nc2ccccc2n1CC(=O)N(C)C1CCCCC1)c1ccccc1 | 18.4µM* | nt | nt | nt | nt | ?
CC1(C)N=C(N)N=C(N)N1c1ccc(C(=O)O)cc1 | nt | nt | 2.9% | nt | nt | nt
COc1cc(C(=O)N2CC(=O)Nc3ccccc32)cc(OC)c1OC | 8.2µM* | 62.7 | nt | nt | nt | 8.2µM*
CC(=O)c1cccc(NC(=O)c2nc(-c3ccccc3)oc2C)c1 | 14.6µM* | -18.9 | ? | -5.9% | ? | ?
Cc1cc(NC(=O)CCSc2nc(-c3ccco3)cc(C(F)(F)F)n2)no1 | -13.9% | 31.2 | -15.5% | -31.0% | -10.9% | 0.0%
CCC(=O)n1nc(-c2ccc(Cl)cc2)nc1N | 2.59µM* | -13.6 | 4.7% | -3.2% | ? | -11.4%
Cn1c(NCCc2ccncc2)nc2cc(-c3ccsc3)sc2c1=O | 13µM* | 0.3 | nt | nt | nt | 20.6µM*
CSc1sc(C(=O)N(C)C)c2c1S(=O)(=O)N(C)c1ccccc1-2 | -18.6% | 14.3 | 27.2% | -4.9% | -2.6% | 1.8%
CC(C)Cn1c(=O)c2c(nc3n2CC(C)CN3Cc2ccccc2)n(C)c1=O (configuration not stated) | -18.7% | -11.9 | ? | ? | -0.4% | -21.4%
COc1ccccc1CNC(=O)c1ccc2c(c1)N(Cc1cc(C)ccc1C)C(=O)c1ccccc1S2 | 9.2µM* | nt | -1.3% | nt | nt | 9.2µM*
Cn1cccc1C(=O)C(=O)Nc1ccccc1C(F)(F)F | -19.0% | -13.8 | ? | 11.7% | -2.0% | -23.5%
CCOC(=O)C(C)Sc1nnc2ccc3ccccc3n12 (configuration not stated) | ? | nt | nt | nt | nt | -0.7%
CCOC(=O)c1c(-c2ccc(C)o2)csc1NC(=S)NC(=O)c1cccs1 | ? | 12.0 | ? | -22.0% | 24.3% | ?
CC(C)(C)[C@H]1C=C(C(=O)NCc2nc3ccccc3[nH]2)O[C@@H](OCc2ccc(CO)cc2)C1 | ? | -0.8 | ? | 5.1% | -2.6% | 20.6µM*
O=C(Nc1ccc2c(c1)OCO2)c1cc(-c2cccc(O)c2)on1 | -20.4% | -6.4 | ? | 12.8% | ? | 1.3%
O=C(/C=C/c1cccs1)Nc1nccs1 | -31.5% | 42.0 | ? | 2.6% | ? | -19.6%
COc1cccc(N(CC(=O)N2CCCCCC2)S(C)(=O)=O)c1 | 9.6% | -0.3 | 0.0% | -11.2% | 0.82µM* | -7.3%
CCn1nc(-c2ccc(C)cc2)nc2c(=O)n(C)c(=O)nc1-2 | 2.24µM* | nt | nt | nt | nt | 1.58µM*
SMILES | TDP1 cell noCPT | IL-1B inflam inh | BCR signal inh | SW480 rereplic | MCF10A rereplic | DT40 TDP1 CPT
O=C(NCCc1csc2nc(-c3ccc(F)cc3)nn12)c1ccco1 | 16.4µM* | nt | nt | nt | nt | ?
O=C(COC(=O)c1ccccc1C(=O)c1ccc(Cl)cc1)NCCc1ccccc1 | ? | i | ? | 6.7% | 28.1% | ?
CC(=O)c1ccc(N2CCN(C(=O)c3cccs3)C(C)C2)c(F)c1 (configuration not stated) | 20.6µM* | -13.2 | -0.4% | 1.8% | -3.2% | ?
Cc1cccc(N2C(=O)C=CC2=O)c1 | 4.61µM* | -9.0 | nt | ? | 20.6µM* | 2.59µM*
Cc1onc(-c2ccccc2Cl)c1C(=O)O/N=C(\N)c1ccc([N+](=O)[O-])o1 | 23.1µM* | -18.0 | 17.0% | 16.7% | ? | 18.4µM*
CCOC(=O)c1c(-c2cccs2)csc1NC(C)=O | ? | -6.0 | ? | -9.2% | 12.8% | -22.4%
COc1cc(/C(O)=C(\C#N)c2nc3ccccc3[nH]2)cc(OC)c1OC | 13µM* | ? | 10.4% | ? | 14.6µM* | ?
COc1ccc(/C=C2/SC(=S)NC2=O)cc1OCc1ccccc1 | -27.3% | 13.9 | 12.5% | 23.6% | ? | ?
O=C(CCNC(=O)c1ccco1)Nc1ccc(OC(F)(F)F)cc1 | 3.5% | 3.3 | -13.1% | -2.9% | -3.4% | -2.8%
O=S1(=O)CCO[C@H]2Cc3ccccc3[C@H]2N1Cc1ccc(Cl)cc1 | ? | 17.7 | 1.6% | 1.3% | -30.1% | ?
Cc1ccc(C)c(NS(=O)(=O)c2ccc3c(c2)Cc2cc(S(=O)(=O)Nc4cc(C)ccc4C)ccc2-3)c1 | 13µM* | 39.7 | 9.7% | ? | ? | 20.6µM*
CCOC(=O)c1nn(-c2ccccc2)c(C#N)c1NC(=O)c1nn(CC)cc1Br | 18.4µM* | -13.5 | nt | 15.8% | 7.8% | 14.6µM*
Cn1c(=O)n(C)c2cc(NC(=O)c3ccc(F)cc3)ccc21 | -2.3% | -16.2 | -18.6% | -1.2% | ? | 5.5%
COc1ccc(S(=O)(=O)NCc2ccc(C(=O)NCCCN3CC(C)CC(C)C3)cc2)cc1 (configuration not stated) | ? | 3.4 | -1.1% | -0.8% | -3.1% | ?
CCOC(=O)c1sc(NC(=S)NC(=O)c2ccccc2)c(C(=O)OCC)c1C | ? | 13.8 | -1.6% | nt | ? | ?
O=C(COC(=O)c1ccccc1Cc1ccccc1)NC1CCS(=O)(=O)C1 (configuration not stated) | -1.3% | -9.6 | 6.2% | -5.8% | -2.5% | 1.2%
COc1ccccc1-c1csc(C(O)c2ccccc2)n1 (configuration not stated) | ? | -3.6 | nt | nt | nt | 23.1µM*

High-throughput results from PubChem.
